Compound activity deposited in PubChem BioAssay by Broad Institute.
The list is not random: actives were taken first. Their share in the collection is about 6.7%.
Pf Dd2 growth: inhibitors of Plasmodium falciparum Dd2 growth | P. falciparum Dd2 growth, SYBR Green, 72 h; stronger effect = lower value | activity change, % at 10 µM | actives 2.3% (n = 94,000); in the data active means activity change below about -80%
Tcruzi prolif: inhibitors of T. cruzi proliferation. T. cruzi beta-gal in NIH3T3, GalScreen luminescence, 90 h. inhibition, % at 8.34 µM. actives 5.9% (n = 77,000);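 active means mean inhibition above about 93%, with at least 55% of replicates each passing it, limit read from the data, passing the limit was not always enough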
C diff HTS: C. difficile growth inhibition. Clostridium difficile clinical isolate growth, OD600, 24 h; stronger effect = lower value. growth activity, negative = inhibition, % at 16 µg/mL (by protocol). actives 0.25% (n = 86,000);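 active means mean growth activity at or below -80% and every replicate also at or below -80%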;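 further: 0% = DMSO wells and -100% = levofloxacin 16 µg/mL wells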
* hit, by the source's call; ! = repeats disagree.

Screening C[C@@H]1CCCCO[C@H](CN(C)C(=O)Nc2ccc(C(F)(F)F)cc2)[C@@H](C)CN([C@@H](C)CO)C(=O)c2cc(NC(=O)C3CCCCC3)ccc2O1 returned Pf Dd2 growth -85*, Tcruzi prolif 91 and C diff HTS -8.
For C/C=C/c1ccc2c(c1)[C@H]1[C@H](CCN1S(=O)(=O)c1cccc(F)c1)[C@@H](CO)N2 the results were Pf Dd2 growth -93* and C diff HTS -4.
`C[C@@H]1CN([C@H](C)CO)C(=O)c2c(c3ccccc3n2C)-c2ccccc2CO[C@@H]1CN(C)Cc1ccc2c(c1)OCO2` gave Pf Dd2 growth -59 and C diff HTS 30.
Screening C[C@@H]1CN([C@@H](C)CO)C(=O)c2c(c3ccccc3n2C)-c2ccccc2CO[C@H]1CN(C)Cc1cccc(C(F)(F)F)c1 returned Pf Dd2 growth -92* and C diff HTS 31.
For COc1ccc2c3c(n(C)c2c1)[C@H](CO)NCC31CCN(Cc2ccccc2Cl)CC1 the results were Pf Dd2 growth -85* and C diff HTS -1.
Screening C[C@@H]1CCCCO[C@H](CN(C)C(=O)NC2CCCCC2)[C@@H](C)CN([C@H](C)CO)C(=O)c2cc(NC(=O)c3ccncc3)ccc2O1 returned Pf Dd2 growth 39, Tcruzi prolif 15 and C diff HTS 2.
COC(=O)[C@H]1[C@H](CO)[C@H]2Cn3c(ccc(-c4cccc(C(=O)N(C)C)c4)c3=O)[C@H]2N1CC1CC1 was read as Tcruzi prolif 44 and C diff HTS 2.
Screening Cc1ccc(S(=O)(=O)Nc2ccc3c(c2)C(=O)N([C@@H](C)CO)C[C@H](C)[C@@H](CN(C)C(=O)Nc2cccc4ccccc24)OCCCC[C@H](C)O3)cc1 returned Pf Dd2 growth -83*, Tcruzi prolif 93 and C diff HTS 0.
`COc1ccc(NC(=O)N2CCCCN3[C@H](C2)[C@H](c2ccc(C#Cc4ccccn4)cc2)[C@@H]3CO)cc1` gave Pf Dd2 growth -5, Tcruzi prolif 84 and C diff HTS -1.
`Cc1ccc(S(=O)(=O)N(C)C[C@@H]2Oc3ccc(NC(=O)C4CC4)cc3C(=O)N([C@@H](C)CO)C[C@H]2C)cc1` gave Pf Dd2 growth -67, Tcruzi prolif 27 and C diff HTS 2.
For COc1ccc(NC(=O)N(C)C[C@@H]2Oc3ncc(-c4cccnc4)cc3C(=O)N([C@@H](C)CO)C[C@H]2C)cc1 the results were Pf Dd2 growth 30, Tcruzi prolif -54 and C diff HTS 0.
Screening CCCN(C)C[C@H]1OCCCC[C@H](C)Oc2ccc(NS(=O)(=O)c3ccc(F)cc3)cc2C(=O)N([C@H](C)CO)C[C@H]1C returned Pf Dd2 growth 3, Tcruzi prolif 6 and C diff HTS 2.
COc1ccc2c3c(n(C)c2c1)[C@H](CO)N(C(=O)c1cccc(F)c1)CC31CN(CC2CC2)C1 was read as Pf Dd2 growth -78 and C diff HTS 1.
C[C@H](C(=O)N(C)C[C@@H]1OCc2ccccc2-c2c(n(C)c3ccccc23)C(=O)N([C@@H](C)CO)C[C@@H]1C)c1ccccc1 was read as Pf Dd2 growth -83* and C diff HTS -6.
Screening CN1c2ccc(-c3ccc(F)cc3)cc2[C@@H]2[C@@H](CCN2C(=O)Cc2ccccn2)[C@@H]1CO returned Pf Dd2 growth -29, Tcruzi prolif 56 and C diff HTS -13.
COc1ccc(CN(C)C[C@H]2Oc3c(NC(=O)CCCCCC(=O)Nc4ccccc4N)cccc3C(=O)N([C@H](C)CO)C[C@@H]2C)cc1 was read as Pf Dd2 growth -85* and C diff HTS -7.
For C[C@H](CO)N1C[C@H](C)[C@@H](CN(C)Cc2ccc(Oc3ccccc3)cc2)Oc2c(NS(=O)(=O)c3ccccc3)cccc2C1=O the results were Pf Dd2 growth -18 and C diff HTS -9.
For C[C@@H]1CCCCO[C@H](CN(C)Cc2ccncc2)[C@@H](C)CN([C@@H](C)CO)C(=O)c2cc(NC(=O)C3CCCCC3)ccc2O1 the results were Pf Dd2 growth -85*, Tcruzi prolif 44 and C diff HTS 1.
COc1cccc(C#Cc2ccc([C@@H]3[C@H]4CN(C(=O)c5ccccc5)CC(=O)N4[C@H]3CO)cc2)c1 was read as Pf Dd2 growth -48 and C diff HTS -5.
Screening COc1ccc(CN(C)C[C@@H]2OCCCC[C@@H](C)Oc3ccc(NC(=O)Nc4ccc(OC)cc4)cc3C(=O)N([C@@H](C)CO)C[C@H]2C)cc1 returned Pf Dd2 growth -51 and Tcruzi prolif 83.
For C[C@@H]1CN([C@H](C)CO)C(=O)c2cccc(NC(=O)c3ccncc3)c2O[C@H]1CN(C)C(=O)Nc1ccc2c(c1)OCO2 the results were Pf Dd2 growth 1, Tcruzi prolif -134 and C diff HTS -2.
`O=C(c1cccc(F)c1)N1CCCCN2[C@H](C1)[C@H](c1ccc(-c3ccc(F)cc3)cc1)[C@@H]2CO` gave Pf Dd2 growth 21, Tcruzi prolif 83 and C diff HTS 27.
C/C=C/c1ccc([C@H]2[C@@H](CO)N(S(C)(=O)=O)C23CN(C(=O)CC)C3)cc1 was read as Pf Dd2 growth -3 and C diff HTS -9.
Screening O=C(Nc1cccc(F)c1)N1CCCCN2[C@H](C1)[C@@H](c1ccc(C#CC3CC3)cc1)[C@@H]2CO returned Pf Dd2 growth 5, Tcruzi prolif 85 and C diff HTS 47.
`COc1cccc(C#Cc2ccc([C@H]3[C@@H](CO)N4C(=O)CN(C(=O)c5ccccc5)C[C@H]34)cc2)c1` gave Pf Dd2 growth -89* and C diff HTS 1.
Screening C[C@@H]1CCCCO[C@@H](CN(C)C(=O)Nc2ccccc2)[C@@H](C)CN([C@H](C)CO)C(=O)c2cc(NS(=O)(=O)c3ccc(F)cc3)ccc2O1 returned Pf Dd2 growth 11, Tcruzi prolif 68 and C diff HTS 2.
`O=C(C[C@@H]1CC[C@H]2[C@@H](COC[C@H](O)CN2C(=O)Nc2ccc(Cl)c(Cl)c2)O1)NCc1ccc(F)cc1` gave Pf Dd2 growth 8, Tcruzi prolif 15 and C diff HTS -84*.
For COc1cccc(NC(=O)N2[C@@H](CO)[C@@H](c3ccccc3)[C@@H]2CNCC(C)C)c1 the results were Pf Dd2 growth -81*, Tcruzi prolif 70 and C diff HTS -4.
Screening COc1ccc2c3c(n(C)c2c1)[C@H](CO)N(Cc1ccccc1F)CC31CCN(C(=O)C2CCC2)CC1 returned Pf Dd2 growth -36 and C diff HTS -5.
`C[C@@H]1CN([C@H](C)CO)C(=O)c2cc(NC(=O)c3ccccc3)ccc2O[C@@H](C)CCCCO[C@@H]1CN(C)C(=O)C1CCCCC1` gave Pf Dd2 growth -84*, Tcruzi prolif -22 and C diff HTS 6.
`N#C[C@@H]1[C@H](c2ccc(-c3cccc(F)c3)cc2)[C@@H](CO)N1c1nc(-c2ccccc2)cs1` gave Pf Dd2 growth 17 and C diff HTS -2.
Screening C[C@@H]1CN([C@H](C)CO)C(=O)c2cc(NC(=O)Cn3cnnn3)ccc2O[C@@H]1CN(C)Cc1ccc2c(c1)OCO2 returned Pf Dd2 growth 19, Tcruzi prolif -1 and C diff HTS 9.
